Data on twelve molecules can be found in PubChem BioAssay (EPA / NIEHS).

Where “and” joins values, the source holds several entries; their conditions need not be identical. Equal entries are not always repeated. Records with an inconclusive call do not appear. Calls of active or inactive are those of the source. The calls were made as follows: active = hit-call score of the fitted dose curve at least 0.9, where 1 is the maximum; inconclusive = response in the unintended direction; inactive = score below 0.9.

Experiment [1] in a line: Tanguay_ZF_120hpf_JAW_legacy: (Legacy) Oregon State University Tanguay Lab 120 Hour Post-fertilization zebrafish Assay for Jaw Malformation (AID 2283638).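 As to AC50: active means more embryos with jaw malformation than DMSO controls.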 The essentials: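 Dechorionated Tropical 5D wild-type zebrafish embryos, one per well, exposed statically from 6 hpf to 120 hpf at 28C in 0.64% DMSO. Jaw malformation was scored by brightfield microscopy as present or absent. It was not scored in dead embryos.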

A short description of experiment [2]: Tanguay_ZF_120hpf_OTIC_legacy: (Legacy) Oregon State University Tanguay Lab 120 Hour Post-fertilization zebrafish Assay for Otic Vesicle Malformation (AID 2283639). In a few lines: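 Wild-type zebrafish larvae, whole-embryo exposure from early stage to 120 hpf at 28C. Binary brightfield scoring of otic vesicle morphology, fitted in the positive direction against the DMSO baseline.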

Experiment [3] in a line: Tanguay_ZF_120hpf_PE_legacy: (Legacy) Oregon State University Tanguay Lab 120 Hour Post-fertilization zebrafish Assay for Pericardial Edema (AID 2283640).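 As to AC50: potency for increased incidence of pericardial edema versus DMSO baseline.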 In a few lines: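 Tropical 5D wild-type zebrafish embryos were statically exposed until 120 hpf at 28C, with 0.64% DMSO final. Pericardial edema was scored by brightfield as present or absent; endpoints were not scored in dead embryos.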

Experiment [4] can be described thus: Tanguay_ZF_120hpf_BRAI_legacy: (Legacy) Oregon State University Tanguay Lab 120 Hour Post-fertilization zebrafish Assay for Brain Malformation (AID 2283641). In a few lines: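 Tropical 5D wild-type zebrafish embryos exposed statically until 120 hpf at 28C, 0.64% DMSO final, sealed and dark. Brain malformation scored present/absent by brightfield at 120 hpf; dead embryos excluded. Trimethyltin chloride 5uM positive control.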

Experiment [5] is described as follows: Tanguay_ZF_120hpf_SOMI_legacy: (Legacy) Oregon State University Tanguay Lab 120 Hour Post-fertilization zebrafish Assay for Somite Malformation (AID 2283647). The essentials:
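Dechorionated Tropical 5D wild-type zebrafish embryos, one per well from 6 hpf, statically exposed at 28C to 120 hpf in 0.64% DMSO; somite malformation scored present/absent by brightfield; trimethyltin 5 uM positive control; dead embryos not scored.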

Experiment [6] in a line: Tanguay_ZF_120hpf_PFIN_legacy: (Legacy) Oregon State University Tanguay Lab 120 Hour Post-fertilization zebrafish Assay for Pectoral Fin Malformation (AID 2283648).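 Also: each larva judged yes or no for fin defect by brightfield with dead larvae skipped.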 In a few lines:
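Binary pectoral fin malformation call at 120 hpf by brightfield microscopy; 5D wild-type zebrafish, chorion removed at 4 hpf, one embryo per well from 6 hpf, static exposure at 28C; DMSO (0.64% final) as baseline.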

Experiment [7] in a line: Tanguay_ZF_120hpf_CFIN_legacy: (Legacy) Oregon State University Tanguay Lab 120 Hour Post-fertilization zebrafish Assay for Caudal Fin Malformation (AID 2283649). In a few lines:
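Dechorionated Tropical 5D wild-type embryos, one per well from 6 hpf, static exposure to 120 hpf at 28C in 0.64% DMSO. Caudal fin malformation scored by brightfield as present/absent; not scored in dead embryos.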

A short description of experiment [8]: Tanguay_ZF_120hpf_PIG_legacy: (Legacy) Oregon State University Tanguay Lab 120 Hour Post-fertilization zebrafish Assay for Pigmentation Malformation (AID 2283650). In a few lines:
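Brightfield scoring of pigmentation malformation at 120 hpf, recorded as binary present/absent per larva. Exposure: dechorionated 5D wild-type embryos, one per well, static from 6 hpf at 28C, final DMSO 0.64% (vol/vol). Dead embryos not scored.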

The nature of experiment [9]: Tanguay_ZF_120hpf_CIRC_legacy: (Legacy) Oregon State University Tanguay Lab 120 Hour Post-fertilization zebrafish Assay for Circulatory Malformation (AID 2283651). The essentials: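 Binary circulatory-malformation call at 120 hpf via brightfield imaging, relative to DMSO controls. Embryos (5D strain, chorion removed) received static, light-shielded exposure at 28C.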

Experiment [10] in a line: Tanguay_ZF_120hpf_SWIM_legacy: (Legacy) Oregon State University Tanguay Lab 120 Hour Post-fertilization zebrafish Assay for Swim Bladder Malformation (AID 2283654).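 Also: swim bladder malformation in each larva scored yes or no under brightfield.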 In a few lines: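 Tropical 5D embryos dechorionated at 4 hpf; 1 embryo/well from 6 hpf; static, sealed, dark exposure at 28C until 120 hpf; final DMSO 0.64%; 5uM trimethyltin chloride positive control; swim bladder defect recorded yes/no; dead embryos not scored.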

Experiment [11] can be described thus: Tanguay_ZF_120hpf_TRUN_legacy: (Legacy) Oregon State University Tanguay Lab 120 Hour Post-fertilization zebrafish Assay for Truncated Body (AID 2283655). In a few lines:
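Dechorionated Tropical 5D wild-type embryos placed singly from 6 hpf and statically exposed to 120 hpf at 28C, final DMSO 0.64%. Truncated body scored as present/absent by brightfield; not scored in dead embryos.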

Experiment [12] is described as follows: Tanguay_ZF_120hpf_NC_legacy: (Legacy) Oregon State University Tanguay Lab 120 Hour Post-fertilization zebrafish Assay for Notochord and Tail Malformation (AID 2283656). In a few lines:
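Binary notochord-distortion calls, made by brightfield inspection, form the read-out; activity is fitted in the positive direction against DMSO. Exposure ran statically from 6 to 120 hpf at 28C with 0.64% DMSO.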

Read-out in experiment [13]: ABC Transporter (ABCB1), ABCB1 (gene 5243)
In words: CLD_ABCB1_6hr: CellzDirect (CLD) Gene Expression Assay for ABC Transporter (ABCB1) at 6 hours (AID 2283659).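 Also: hits raise ABCB1 transcript above the DMSO vehicle baseline.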 In a few lines: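 ABCB1 transcript measured by quantitative nuclease protection assay, chemiluminescent read-out, 6 h after dosing human hepatocyte cultures (0.2% DMSO vehicle, daily redosing). Activity fitted as increase over DMSO baseline; cytotoxicity flagged by phase-contrast morphology.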

Read-out in experiment [14]: Broad substrate specificity ATP-binding cassette transporter ABCG2 (Homo sapiens) (UniProt Q9UNQ0)
In words: CLD_ABCG2_6hr: CellzDirect (CLD) Gene Expression Assay for ABC Transporter (ABCG2) at 6 hours (AID 2283660). In a few lines:
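ABCG2 mRNA induction measured by qNPA chemiluminescence in human primary hepatocyte cultures, 6 h post-dose. Chemicals tested at several concentrations against a 0.2% DMSO vehicle; positive-direction fit relative to DMSO.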

Read-out in experiment [15]: xenobiotic metabolism (CYP1A1), CYP1A1 (gene 1543)
In words: CLD_CYP1A1_6hr: CellzDirect (CLD) Gene Expression Assay for xenobiotic metabolism (CYP1A1) at 6 hours (AID 2283661).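 As to AC50: potency for transcript induction above DMSO vehicle baseline.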 In a few lines:
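Read-out 6 h post-dose: qNPA chemiluminescent quantitation of transcript induction against 0.2% DMSO. Cells were cultured primary human hepatocytes from two separate donor preparations; phase-contrast morphology annotated apparent cytotoxicity.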

The nature of experiment [16]: Tanguay_ZF_120hpf_SNOU_legacy: (Legacy) Oregon State University Tanguay Lab 120 Hour Post-fertilization zebrafish Assay for Snout Malformation (AID 2283637). The essentials: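 Binary brightfield scoring of snout malformation at 120 hpf. Dechorionated 5D wild-type embryos, one per well, static exposure from 6 hpf at 28C, sealed and dark; final DMSO 0.64% (vol/vol), DMSO as baseline; 5uM trimethyltin chloride positive control.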

Sequence of Broad substrate specificity ATP-binding cassette transporter ABCG2 (Homo sapiens) (Q9UNQ0 whole entry, looked up): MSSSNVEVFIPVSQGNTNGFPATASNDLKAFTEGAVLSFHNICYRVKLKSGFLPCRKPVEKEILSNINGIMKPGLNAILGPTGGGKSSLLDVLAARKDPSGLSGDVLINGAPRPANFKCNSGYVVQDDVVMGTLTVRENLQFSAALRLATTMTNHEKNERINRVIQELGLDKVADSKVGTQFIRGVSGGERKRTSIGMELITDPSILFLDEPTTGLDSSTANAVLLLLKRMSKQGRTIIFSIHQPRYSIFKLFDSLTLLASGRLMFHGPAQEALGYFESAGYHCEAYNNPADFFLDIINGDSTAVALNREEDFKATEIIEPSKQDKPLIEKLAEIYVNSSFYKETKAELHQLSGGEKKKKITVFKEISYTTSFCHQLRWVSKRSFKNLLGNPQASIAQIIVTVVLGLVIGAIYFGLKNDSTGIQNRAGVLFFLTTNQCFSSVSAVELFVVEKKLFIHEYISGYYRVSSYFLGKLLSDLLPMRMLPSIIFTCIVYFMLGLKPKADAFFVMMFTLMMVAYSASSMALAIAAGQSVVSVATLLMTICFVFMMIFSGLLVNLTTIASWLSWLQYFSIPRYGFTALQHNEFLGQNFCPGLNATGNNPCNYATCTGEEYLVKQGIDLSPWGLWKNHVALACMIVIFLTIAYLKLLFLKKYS

For the molecule `COC(=O)c1ccccc1C(=O)OC`, the outcome in experiment [1], in experiment [2], in [3], in experiment [4], in experiment [5] and in experiment [6] was inactive. In addition, the molecule was called inactive in experiment [7], in [8], in [9], in [10], in experiment [11] and in [12]. The result in experiment [13], in experiment [14] and in [15] was inactive.
`CCCCC(CC)COC(=O)c1ccccc1C(=O)OCC(CC)CCCC` (stereo not drawn): the result in experiment [16], in experiment [1], in experiment [2], in experiment [4], in [5] and in experiment [6] was inactive. The call in experiment [7], in [8], in [9], in experiment [10], in experiment [11] and in experiment [12] was inactive. In addition, the outcome in experiment [15] was inactive.
Consider `COc1nc(NC(C)C)nc(NC(C)C)n1`, for which the call in experiment [1], in experiment [2], in experiment [3], in experiment [4], in experiment [5] and in experiment [6] was inactive. Moreover, the outcome in [7], in experiment [8], in experiment [9], in experiment [10], in experiment [11] and in experiment [12] was inactive. The call in [13] and in experiment [14] was inactive. Besides, in experiment [15], the half-maximal activity concentration (AC50) was 3.97 µM (active).
In the case of `N#Cc1cc(Br)c(O)c(Br)c1`, the call in experiment [16], in experiment [1], in experiment [2], in experiment [3], in experiment [4] and in experiment [5] was inactive. The molecule was called inactive in experiment [6], in [7], in experiment [8], in experiment [9], in [10] and in experiment [11]. For the same molecule, the call in [12], in experiment [13] and in experiment [15] was inactive.
In the case of `COc1ccc(C(c2ccc(OC)cc2)C(Cl)(Cl)Cl)cc1`, the call in experiment [16], in experiment [1], in experiment [3], in experiment [4], in experiment [5] and in [6] was inactive. For the same molecule, the call in experiment [7], in experiment [9], in experiment [10], in [11] and in experiment [13] was inactive. The concentration at half-maximal activity (AC50) in experiment [15] was 15.8 µM (active).
In the case of `N#Cc1nn(-c2c(Cl)cc(C(F)(F)F)cc2Cl)c(N)c1S(=O)C(F)(F)F` (stereo not drawn), the molecule was classed as inactive in experiment [16], in [1], in [2], in experiment [3], in experiment [4] and in [6]. The molecule was called inactive in experiment [7], in experiment [8], in experiment [9], in experiment [10], in experiment [11] and in experiment [12]. Moreover, the molecule was called inactive in [13] and in experiment [14].
Turning to `C=CCC1=C(C)C(OC(=O)C2C(C=C(C)C)C2(C)C)CC1=O` (stereo not drawn), the result in experiment [1], in experiment [2], in experiment [3], in experiment [4], in experiment [5] and in experiment [6] was inactive. Besides, the molecule was classed as inactive in experiment [7], in experiment [8], in experiment [9], in experiment [10], in experiment [11] and in experiment [12]. For the same molecule, the molecule was called inactive in experiment [13], in [14] and in experiment [15].
For `CCc1nn(C)c(C(=O)NCc2ccc(C(C)(C)C)cc2)c1Cl`, the AC50 in [16] is 6.18 µM (active); in [1], 4.39 µM (active); in [3] it was 5.67 µM (active); in experiment [15], 6.51 µM (active). For the same molecule, the molecule was called inactive in experiment [2], in [4], in [5], in [6], in [7] and in [8]. Further, the molecule was classed as inactive in [9], in experiment [10], in experiment [11], in experiment [12] and in experiment [14].
In the case of `CC(Oc1ccc(Cl)cc1Cl)C(=O)O` (stereo not drawn), the molecule was classed as inactive in experiment [16], in experiment [2], in [3], in [4], in experiment [6] and in experiment [7]. The call in experiment [8], in experiment [9], in experiment [10], in experiment [12] and in experiment [15] was inactive.
For the molecule `CCCN(CCC)c1c([N+](=O)[O-])cc(S(N)(=O)=O)cc1[N+](=O)[O-]`, the result in experiment [1], in experiment [2], in [3], in experiment [4], in [5] and in experiment [6] was inactive. Also, the call in experiment [7], in [8], in experiment [9], in [10], in experiment [11] and in experiment [12] was inactive. Also, the molecule was called inactive in experiment [13] and in [14].
Regarding `CCCCOC(=O)c1ccccc1C(=O)OCCCC`, the result in experiment [1], in experiment [2], in experiment [3], in [4], in experiment [5] and in [6] was inactive. Further, the call in experiment [7], in experiment [8], in [9], in experiment [10], in experiment [11] and in experiment [12] was inactive. Further, the call in experiment [13] was inactive. Further, in [15], the AC50 was 3.36 µM (active) and 5.18 µM (active).
As to `Cc1c(F)c(F)c(COC(=O)C2C(/C=C(\Cl)C(F)(F)F)C2(C)C)c(F)c1F` (stereo not drawn), the AC50 in experiment [1] is 2.75 µM (active); in [2] it was 3.67 µM (active); in [3] it was 5.03 µM (active); in [4] it was 2.6 µM (active); in [6], 3.13 µM (active); in experiment [8], 3.42 µM (active). Besides, in experiment [11], the AC50 is 2.36 µM (active). Also, the molecule was called inactive in experiment [5], in experiment [7], in experiment [9], in [10], in experiment [12] and in [13]. The outcome in experiment [14] and in [15] was inactive.
